# Source: PubChem BioAssay (Tox21)
# Values joined by “and” are separate entries in the source; they are usually repeats but may differ in a detail not shown here. Equal values may be shown once. The source holds several records for some structures; these can differ, active in one and inactive in another. Active and inactive are the calls of the source. A call without a number means that no potency is given here. Unless noted, the call rests on the fitted dose curve.
# Key:
# [1] = qHTS assay for small molecule disruptors of the mitochondrial membrane potential - cell viability (AID 720634); further: nearly all actives have a fitted effect of over 20% in size; further: potency means the concentration at half of the fitted maximal effect
# Outline: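 HepG2 cells seeded overnight at 37 C, then exposed to compound or DMSO for 1 hr at 37 C, 5% CO2. m-MPI dye added, then CellTiter-Glo for 30 min at room temperature; viability read as ATP luminescence.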
# [2] = target: Glucocorticoid receptor (Homo sapiens) (UniProt P04150); experiment: qHTS assay to identify small molecule agonists of the glucocorticoid receptor (GR) signaling pathway (AID 720691; active means well fitted activation curve with a large enough effect in the signal ratio in the repeat runs, not every such curve was filed as active; inconclusive means weak or mixed curves, or effect the other way; inactive means no such curve, though single readings can be large or run the other way; the % refers to the signal ratio; further: potency means the concentration at half of the fitted maximal effect)
# Glucocorticoid receptor (Homo sapiens), sequence (P04150 whole entry, looked up): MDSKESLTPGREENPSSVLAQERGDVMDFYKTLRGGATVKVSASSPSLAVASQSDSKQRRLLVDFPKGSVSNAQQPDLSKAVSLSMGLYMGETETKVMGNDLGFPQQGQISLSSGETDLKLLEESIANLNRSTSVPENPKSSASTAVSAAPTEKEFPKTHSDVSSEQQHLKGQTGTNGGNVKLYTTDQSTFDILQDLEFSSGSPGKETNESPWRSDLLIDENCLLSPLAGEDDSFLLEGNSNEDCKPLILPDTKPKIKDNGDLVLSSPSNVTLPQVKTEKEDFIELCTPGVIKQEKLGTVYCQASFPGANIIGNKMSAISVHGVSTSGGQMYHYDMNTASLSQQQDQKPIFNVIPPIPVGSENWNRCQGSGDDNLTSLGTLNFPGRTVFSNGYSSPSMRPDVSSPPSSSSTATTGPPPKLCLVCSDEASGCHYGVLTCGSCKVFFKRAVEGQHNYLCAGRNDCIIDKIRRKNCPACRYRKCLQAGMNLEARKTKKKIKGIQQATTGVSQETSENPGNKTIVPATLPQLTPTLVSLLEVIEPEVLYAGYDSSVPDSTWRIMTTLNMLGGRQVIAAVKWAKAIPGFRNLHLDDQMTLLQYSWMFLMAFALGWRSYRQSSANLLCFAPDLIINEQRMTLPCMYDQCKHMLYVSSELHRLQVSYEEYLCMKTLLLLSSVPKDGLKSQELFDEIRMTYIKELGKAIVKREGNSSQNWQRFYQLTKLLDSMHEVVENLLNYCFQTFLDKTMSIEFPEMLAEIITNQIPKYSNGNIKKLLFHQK
# Outline: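 GR-bla HeLa cells (beta-lactamase reporter under glucocorticoid response element) were plated 4 h at 37 C/5% CO2, given compounds in DMSO, and incubated 18 h at 37 C. LiveBLAzer B/G FRET substrate was added for 2 h at room temperature, then fluorescence intensity read.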
# [3] = target: Glucocorticoid receptor (Homo sapiens) (UniProt P04150); experiment: qHTS assay to identify small molecule antagonists of the glucocorticoid receptor (GR) signaling pathway (AID 720692; active means well fitted inhibition curve with a large enough effect in the signal ratio in the repeat runs, not every such curve was filed as active; inconclusive means weak or mixed curves, or effect the other way; inactive means no such curve, though single readings can be large or run the other way; the % refers to the signal ratio; further: potency means the concentration at half of the fitted maximal effect)
# Outline: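 GR-bla HeLa cells (beta-lactamase reporter under glucocorticoid response element) were pre-plated 4 h at 37 C, treated with compounds plus 5 nM dexamethasone (final) for 18 h, then read by LiveBLAzer B/G FRET fluorescence after 2 h.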
# [4] = qHTS assay to identify small molecule antagonists of the estrogen receptor alpha (ER-alpha) signaling pathway - cell viability counter screen (AID 743074);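 further: HEK293 cells carrying ER-alpha-UAS-bla reporter stimulated with 17beta-estradiol; nearly all actives have a fitted effect of over 45% in size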; further: potency means the concentration at half of the fitted maximal effect
# [5] = qHTS assay to identify small molecule antagonists of the peroxisome proliferator-activated receptor gamma (PPARg) signaling pathway - cell viability counter screen (AID 743194; active means well fitted curve in the direction sought with a large enough effect in the repeat runs; inconclusive means weak or mixed curves; inactive means no such curve, though single readings can be large; an effect the other way counts as inactive or inconclusive; further: nearly all actives have a fitted effect of over 55% in size; further: potency means the concentration at half of the fitted maximal effect); details: Potency: co-treated with 50 nM rosiglitazone unless noted
# Outline: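 Viability was measured as CellTiter-Glo luminescence in GeneBLAzer PPARg UAS-bla HEK293H cells. These cells had been exposed 17 h at 37 C to compounds together with rosiglitazone at 50 nM final, with the beta-lactamase readout taken in the same wells.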
# [6] = qHTS assay for small molecule agonists of the antioxidant response element (ARE) signaling pathway - cell viability counter screen (AID 743203); further: nearly all actives have a fitted effect of over 55% in size; further: potency means the concentration at half of the fitted maximal effect
# Outline: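 CellSensor ARE-bla HepG2 cells, 2,000 per well, rested 5 hrs at 37C/5% CO2, then exposed to compound in DMSO for 16 hrs; viability read as CellTiter-Glo luminescence after 30 min at room temperature, in the reporter wells.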
# [7] = qHTS assay to identify small molecule antagonists of the peroxisome proliferator-activated receptor delta (PPARd) signaling pathway - cell viability counter screen (AID 743213; active means well fitted curve in the direction sought with a large enough effect in the repeat runs; inconclusive means weak or mixed curves; inactive means no such curve, though single readings can be large; an effect the other way counts as inactive or inconclusive; further: nearly all actives have a fitted effect of over 50% in size; further: potency means the concentration at half of the fitted maximal effect)
# Outline: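 Viability counter-screen, qHTS format: PPARd-bla HEK293H, L165041 300 nM final, 17 h compound exposure at 37 C, CellTiter-Glo luminescence after 30 min RT.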
# [8] = qHTS assay to identify small molecule agonists of the farnesoid-X-receptor (FXR) signaling pathway - cell viability counter screen (AID 743218; active means well fitted curve in the direction sought with a large enough effect in the repeat runs; inconclusive means weak or mixed curves; inactive means no such curve, though single readings can be large; an effect the other way counts as inactive or inconclusive; further: nearly all actives have a fitted effect of over 45% in size; further: potency means the concentration at half of the fitted maximal effect)
# Outline: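 FXR-UAS-bla HEK 293T cells, plated 5 h at 37 C, were exposed to compounds for 16 h at 37 C. CellTiter-Glo was then added to the same wells as the bla readout; luminescence read after 30 min at room temperature.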
# [9] = qHTS assay to identify small molecule agonists of the vitamin D receptor (VDR) signaling pathway - cell viability counter screen (AID 743224; active means well fitted curve in the direction sought with a large enough effect in the repeat runs; inconclusive means weak or mixed curves; inactive means no such curve, though single readings can be large; an effect the other way counts as inactive or inconclusive; further: nearly all actives have a fitted effect of over 50% in size; further: potency means the concentration at half of the fitted maximal effect)
# Outline: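 VDR-bla cells were preincubated 4 h at 37C/5% CO2, then exposed to compounds for 16 h. After the 2 h room-temperature bla FRET read, CellTiter-Glo was added to the same wells and luminescence read after 30 min.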
# [10] = qHTS assay to identify small molecule antagonists of the vitamin D receptor (VDR) signaling pathway - cell viability counter screen (AID 743225; active means well fitted curve in the direction sought with a large enough effect in the repeat runs; inconclusive means weak or mixed curves; inactive means no such curve, though single readings can be large; an effect the other way counts as inactive or inconclusive; further: nearly all actives have a fitted effect of over 50% in size; further: potency means the concentration at half of the fitted maximal effect)
# Outline: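 Read-out: CellTiter-Glo luminescence measured 30 min after reagent addition at room temperature. Cells were VDR-bla HEK 293T exposed 16 h at 37C, 5% CO2, to compound with 3 nM final calcitriol agonist.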
# [11] = qHTS assay to identify small molecule phospholipidosis (PLD) inducers (AID 1259344; active means well fitted curve in the direction sought with a large enough effect; inconclusive means small, poorly fitted or top-dose-only effect, or another doubt; inactive means no such curve, though single readings can be large; an effect the other way counts as inactive or inconclusive; further: potency means the concentration at half of the fitted maximal effect)
# Outline: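 Phospholipidosis is scored by imaging LipidTOX-stained pits in HepG2 cells exposed to compound for 24 h at 37 C; pit counts and integrated intensities per well and per cell serve as outputs.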
# [12] = qHTS assay to identify small molecule antagonists of the retinoid-related orphan receptor gamma (ROR-gamma) signaling pathway - cell viability counter screen (AID 1159520; active means well fitted curve in the direction sought with a large enough effect in the repeat runs; inconclusive means weak or mixed curves; inactive means no such curve, though single readings can be large; an effect the other way counts as inactive or inconclusive; further: nearly all actives have a fitted effect of over 50% in size; further: potency means the concentration at half of the fitted maximal effect)
# Outline: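 Cytotoxicity was read from cellular ATP (CellTiter-Glo luminescence) after 16 hr at 37 C with 1 uM doxycycline induction. The inducer was added 2 hr after compound transfer to Tet-on ROR gamma CHO cells.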
# [13] = qHTS assay for small molecule agonists of the p53 signaling pathway - cell viability (AID 651633); further: nearly all actives have a fitted effect of over 30% in size; further: potency means the concentration at half of the fitted maximal effect
# Outline: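 Viability counter-read: CellTiter-Glo luminescence (30 min, room temperature) in the same p53RE-bla plates. These plates had been exposed to compounds for 16 h at 37 C.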
# [14] = qHTS assay to identify small molecule antagonists of the thyroid receptor (TR) signaling pathway (AID 743065; active means well fitted curve in the direction sought with a large enough effect in the repeat runs; inconclusive means weak or mixed curves; inactive means no such curve, though single readings can be large; an effect the other way counts as inactive or inconclusive; further: potency means the concentration at half of the fitted maximal effect; nearly all actives have a fitted effect of over 55% in size)
# Outline: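 Antagonism measured as loss of luciferase signal in GH3 cells stably carrying a TRE-luciferase reporter, co-treated with compound and T3 (1 nM final) for 23.5 h at 37 C. Viability was read in the same well by CellTiter-Fluor.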
# [15] = qHTS assay to identify small molecule antagonists of the estrogen receptor alpha (ER-alpha) signaling pathway using the BG1 cell line (AID 743080);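 further: BG1 cells stimulated with 17beta-estradiol alongside compound; nearly all actives have a fitted effect of over 25% in size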; further: potency means the concentration at half of the fitted maximal effect
# Outline: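 Readout is ONE-Glo luminescence, taken 30 min at room temperature after reagent addition, preceded by a CellTiter-Fluor viability read; BG1-Luc-4E2 cells had received compound and 17beta-estradiol for 21.5 h at 37 C.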
# [16] = qHTS assay for small molecule activators of the heat shock response signaling pathway - cell viability counter screen (AID 743209; active means well fitted curve in the direction sought with a large enough effect in the repeat runs; inconclusive means weak or mixed curves; inactive means no such curve, though single readings can be large; an effect the other way counts as inactive or inconclusive; further: nearly all actives have a fitted effect of over 50% in size; further: potency means the concentration at half of the fitted maximal effect)
# Outline: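 CellSensor HSE-bla HeLa cells, plated overnight at 37 C/5% CO2, were exposed to compounds in DMSO for 5 h at 37 C. Viability was then read in the same wells by CellTiter-Glo luminescence after 30 min at room temperature.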
# [17] = qHTS assay to identify small molecule agonists of the retinoic acid receptor (RAR) signaling pathway (AID 1159553; active means well fitted curve in the direction sought with a large enough effect in the repeat runs; inconclusive means weak or mixed curves; inactive means no such curve, though single readings can be large; an effect the other way counts as inactive or inconclusive)
# Outline: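 C3RL4 cells carrying a RARE luciferase reporter were plated overnight at 37 C, then exposed to compounds in DMSO for 6 hr at 37 C and 5% CO2. Luminescence was read 30 min after luciferase reagent addition at room temperature.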
# [18] = tested on: thyroid hormone receptor (rat, GH3 cells); experiment: qHTS assay to identify small molecule agonists of the thyroid receptor (TR) signaling pathway (AID 743066)
# [19] = target: Estrogen receptor (Homo sapiens) (UniProt P03372); experiment: qHTS assay to identify small molecule agonists of the estrogen receptor alpha (ER-alpha) signaling pathway (AID 743075);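 further: HEK293 GripTite cells with ER-alpha and UAS-driven beta-lactamase reporter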; further: potency means the concentration at half of the fitted maximal effect
# Estrogen receptor (Homo sapiens), sequence (P03372 whole entry, looked up): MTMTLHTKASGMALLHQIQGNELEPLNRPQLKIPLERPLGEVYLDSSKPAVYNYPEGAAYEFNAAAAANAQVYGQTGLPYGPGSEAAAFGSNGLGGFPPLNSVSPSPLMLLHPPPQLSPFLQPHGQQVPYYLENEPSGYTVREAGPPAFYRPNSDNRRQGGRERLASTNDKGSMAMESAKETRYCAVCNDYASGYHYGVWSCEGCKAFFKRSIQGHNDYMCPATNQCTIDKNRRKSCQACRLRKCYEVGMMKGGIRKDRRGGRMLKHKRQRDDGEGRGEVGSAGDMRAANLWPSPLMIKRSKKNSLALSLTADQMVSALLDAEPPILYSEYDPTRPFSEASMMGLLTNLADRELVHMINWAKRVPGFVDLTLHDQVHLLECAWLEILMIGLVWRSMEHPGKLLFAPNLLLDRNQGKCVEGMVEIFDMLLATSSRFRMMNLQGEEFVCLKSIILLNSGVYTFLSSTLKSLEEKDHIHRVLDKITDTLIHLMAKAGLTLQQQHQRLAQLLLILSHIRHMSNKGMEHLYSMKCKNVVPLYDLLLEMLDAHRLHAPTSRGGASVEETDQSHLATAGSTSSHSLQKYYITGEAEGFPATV
# [20] = qHTS assay for small molecules that induce genotoxicity in human embryonic kidney cells expressing luciferase-tagged ATAD5 - cell viability (AID 651634); further: nearly all actives have a fitted effect of over 25% in size; further: potency means the concentration at half of the fitted maximal effect
# Outline: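 HEK293T cells expressing luciferase-tagged ATAD5 were exposed to compound or DMSO for 15.5 hr at 37C, 5% CO2. Viability was then read as live-cell protease activity by CellTiter-Fluor fluorescence after 30 min at 37C.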
compound,measurement,setting,value
c1ccc2c(c1)Sc1ccccc1N2CC1CN2CCC1CC2 (stereo not given),Potency,[1],inactive
same,Potency,[2],inactive
same,Potency,[3],21.3 µM (active)
same,Potency,[4],21.3 µM (active)
same,Potency,[5],26.6 µM (active)
same,Potency,[6],13.3 µM (active)
same,Potency,[7],9.44 µM (active)
same,Potency,[8],10.6 µM (active)
same,Potency,[9],21.1 µM (active)
same,Potency,[10],21.3 µM (active)
same,Potency,[11],3.55 µM (active)
N#Cc1cc([N+](=O)[O-])ccc1N,Potency,[12],inactive
CCC(C)=O,Potency,[3],inactive
CC1COC(Cn2cncn2)(c2ccc(Oc3ccc(Cl)cc3)cc2Cl)O1 (stereo not given),Potency,[13],inactive
same,Potency,[1],2.43 µM (active)
same,Potency,[3],43.6 µM (active)
same,Potency,[14],12.2 µM (active)
same,Potency,[15],13.7 µM (active)
same,Potency,[5],49 µM (active)
same,Potency,[6],54.5 µM (active)
same,Potency,[16],inactive
same,Potency,[8],49 µM (active)
same,Potency,[9],54.9 µM (active)
same,Potency,[10],49 µM (active)
same,outcome,[17],inactive
CCOC(=O)C(O)(c1ccc(Cl)cc1)c1ccc(Cl)cc1,Potency,[13],15.5 µM (active)
same,Potency,[1],30.9 µM (active)
same,Potency,[18],inactive
same,Potency,[4],24.8 µM (active) and inactive
same,Potency,[19],inactive
same,Potency,[6],24.6 µM (active)
same,Potency,[16],7.84 µM (active) and inactive
same,Potency,[7],22.1 µM (active)
same,Potency,[8],24.8 µM (active) and inactive
same,Potency,[9],7.84 µM (active) and 43.6 µM (active)
same,Potency,[10],11.1 µM (active) and 38.9 µM (active)
O=S(=O)(C(Cl)(Cl)Cl)C(Cl)(Cl)Cl,Potency,[12],17.2 µM (active)
O=C(Nc1ccccc1-c1ccc(Cl)cc1)c1cccnc1Cl,Potency,[13],inactive
same,Potency,[20],inactive
same,Potency,[2],inactive
same,Potency,[18],inactive
same,Potency,[19],inactive
same,Potency,[15],inactive
same,outcome,[17],inactive
same,Potency,[11],inactive
COc1cc(OC)c(OC)cc1C=O,Potency,[13],inactive
same,Potency,[20],inactive
same,Potency,[1],inactive
same,Potency,[2],inactive
same,Potency,[19],inactive
same,Potency,[15],inactive
same,Potency,[6],inactive
same,Potency,[7],inactive
Cc1ccc2nc3sc(=O)sc3nc2c1,"activity, negative = cytotoxicity",[12],-10.1% [at 19 µM] (inactive)
Nc1ccc([N+](=O)[O-])cc1,Potency,[20],54.5 µM (active)
same,Potency,[2],inactive
same,Potency,[14],61.1 µM (active)
same,Potency,[18],inactive
same,Potency,[11],inactive
O=[N+]([O-])c1c(Cl)c(Cl)cc(Cl)c1Cl,Potency,[13],inactive
same,Potency,[20],inactive
same,Potency,[18],inactive
same,Potency,[15],inactive
same,Potency,[6],inactive
same,Potency,[9],inactive
same,Potency,[12],inactive
same,outcome,[17],inactive
same,Potency,[11],inactive
ClC(Cl)=C(c1ccc(Cl)cc1)c1ccccc1Cl,Potency,[12],inactive
Cc1ccc(N(SC(F)(Cl)Cl)S(=O)(=O)N(C)C)cc1,Potency,[14],2.17 µM (active)
same,Potency,[5],7.76 µM (active)
same,Potency,[6],7.7 µM (active)
same,Potency,[7],13.8 µM (active)
same,Potency,[8],13.8 µM (active)
same,Potency,[9],7.76 µM (active)
same,Potency,[12],6.11 µM (active)
OCC(c1ccc(Cl)cc1)c1ccc(Cl)cc1,Potency,[20],inactive
same,Potency,[14],61.1 µM (active)
same,Potency,[4],inactive
same,Potency,[19],inactive
same,Potency,[15],68.6 µM (active)
same,Potency,[16],inactive
same,Potency,[8],inactive
same,Potency,[10],54.9 µM (active)
ClC1=C(Cl)[C@]2(Cl)[C@@H]3[C@@H](Cl)[C@H]4O[C@H]4[C@@H]3C1(Cl)C2(Cl)Cl,Potency,[13],inactive
same,Potency,[20],inactive
same,Potency,[1],inactive
same,Potency,[14],54.5 µM (active)
same,Potency,[4],inactive
same,Potency,[19],inactive
same,Potency,[15],inactive
same,Potency,[5],43.6 µM (active)
same,Potency,[7],inactive
Cc1nnc2n1-c1sc(CCc3ccc(CC(C)C)cc3)cc1C(c1ccccc1Cl)=NC2C (stereo not given),Potency,[13],23.7 µM (active)
same,Potency,[1],inactive
same,Potency,[19],inactive
same,Potency,[5],29.8 µM [setting not given] (active)
same,Potency,[16],29.8 µM (active)
same,Potency,[8],33.5 µM (active)
same,Potency,[10],23.9 µM (active)
same,Potency,[11],inactive
Cc1cc(C(C)(C)c2ccc(O)c(C)c2)ccc1O,Potency,[13],inactive
same,Potency,[3],13.1 µM (active)
same,Potency,[18],inactive
same,Potency,[4],inactive
same,Potency,[5],37 µM (active)
same,Potency,[6],46.2 µM (active)
same,Potency,[9],33 µM (active)
O=C1C(I)=CC(=C(c2cc(I)c(O)c(I)c2)c2ccccc2C(=O)O)C=C1I,Potency,[1],inactive
same,Potency,[3],16.9 µM (active) and 8.49 µM (active)
same,Potency,[18],inactive
same,Potency,[4],inactive
same,Potency,[19],inactive
same,Potency,[15],inactive
same,Potency,[7],inactive
same,Potency,[8],inactive
same,Potency,[10],inactive
same,Potency,[12],inactive
same,outcome,[17],inactive
same,Potency,[11],inactive
Cc1cccc(C)c1[N+](=O)[O-],Potency,[3],inactive
Brc1ccc(-c2ccccc2)cc1,Potency,[3],inactive
COc1ccc(C(c2ccc(OC)cc2)C(Cl)(Cl)Cl)cc1,Potency,[20],inactive
same,Potency,[2],inactive
same,Potency,[3],34.5 µM (active)
same,Potency,[14],24.2 µM (active)
same,Potency,[19],19.4 µM [inconclusive] (active)
same,Potency,[15],inactive
same,outcome,[17],inactive
same,Potency,[11],31.6 µM (active)
CO/C=C(/C(=O)OC)c1ccccc1Oc1cc(Oc2ccccc2C#N)ncn1,Potency,[20],7.31 µM (active)
same,Potency,[2],inactive
same,Potency,[14],0.411 µM (active)
same,Potency,[18],inactive
same,Potency,[4],16.5 µM (active)
same,Potency,[19],inactive
same,Potency,[16],inactive
same,Potency,[9],5.22 µM (active)
same,outcome,[17],inactive
CCc1cccc(C)c1N,Potency,[3],inactive
CN1CSC(=S)N(C)C1,Potency,[13],inactive
same,Potency,[20],inactive
same,Potency,[1],inactive
same,Potency,[2],1.94 µM (active)
same,Potency,[14],3.05 µM (active) and 3.85 µM (active)
same,Potency,[18],inactive
same,Potency,[4],inactive
same,Potency,[19],inactive
same,Potency,[5],inactive
same,Potency,[6],inactive
same,Potency,[16],inactive and 1.09 µM (active)
same,Potency,[7],7.72 µM (active) and 5.48 µM (active)
same,Potency,[8],4.87 µM (active)
same,Potency,[9],6.13 µM (active) and 3.88 µM (active)
same,Potency,[10],inactive
Clc1ccccc1-c1ccccc1Cl,Potency,[20],inactive
same,Potency,[2],inactive
same,Potency,[4],inactive
same,Potency,[6],inactive
same,Potency,[16],inactive
same,Potency,[7],inactive
same,Potency,[8],inactive
same,Potency,[9],inactive
same,Potency,[10],inactive
same,outcome,[17],inactive
